Data: the supplement of paper PMC8728848
Shown is part of a subset that was picked to be rich in the strongest signals.

Tests used:
Test in all cases: glycan array binding signal (z-score within array); higher = stronger binding
Conditions in all cases: glycan notation: IUPAC condensed, linker removed
[1] = target: Gal(b1-4)GlcNAc(b1-3)Gal(b1-4)GlcNAc(b1-3)GalNAc
Procedure, shortened: (§1)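 Negative Z-scores can be read as non-binding. The Z-score is calculated within each array and then averaged across arrays of one protein sequence at different concentrations or buffers and across linkers. Arrays, 3228 in all, were curated from the Consortium for Functional Glycomics database and kept only where the protein sequence was available.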

[2] = target: Gal(b1-4)GlcNAc(b1-3)Gal(b1-4)GlcNAc(b1-6)[Gal(b1-3)]GalNAc
Procedure, shortened: as §1

Gal(b1-6)Gal = target: Gal(b1-6)Gal
Procedure, shortened: as §1

[3] = target: Gal3S(b1-4)[Fuc(a1-3)]GlcNAc6S
Procedure, shortened: as §1

Gal3S4S(b1-4)GlcNAc = target: Gal3S4S(b1-4)GlcNAc
Procedure, shortened: as §1

Gal4S6S(b1-4)GlcNAc = target: Gal4S6S(b1-4)GlcNAc
Procedure, shortened: as §1

Gal6S(b1-3)GlcNAc = target: Gal6S(b1-3)GlcNAc
Procedure, shortened: as §1

Gal6S(b1-3)GlcNAc6S = target: Gal6S(b1-3)GlcNAc6S
Procedure, shortened: as §1

Gal6S(b1-4)Glc = target: Gal6S(b1-4)Glc
Procedure, shortened: as §1

Gal6S(b1-4)Glc6S = target: Gal6S(b1-4)Glc6S
Procedure, shortened: as §1

Gal6S(b1-4)GlcNAc6S = target: Gal6S(b1-4)GlcNAc6S
Procedure, shortened: as §1

Glc(a1-4)Glc = target: Glc(a1-4)Glc
Procedure, shortened: as §1

[4] = target: GlcNAc(a1-4)Gal(b1-4)GalNAc
Procedure, shortened: as §1

[5] = target: GlcNAc(a1-4)Gal(b1-4)GlcNAc(b1-3)Gal(b1-4)GlcNAc(b1-3)Gal(b1-4)GlcNAc
Procedure, shortened: as §1

[6] = target: GlcNAc(a1-4)Gal(b1-4)GlcNAc(b1-3)Gal(b1-4)[Fuc(a1-3)]GlcNAc(b1-3)Gal(b1-4)[Fuc(a1-3)]GlcNAc
Procedure, shortened: as §1

[7] = target: GlcNAc(b1-2)[GlcNAc(b1-4)]Man(a1-3)[GlcNAc(b1-2)Man(a1-6)]Man(b1-4)GlcNAc(b1-4)GlcNAc
Procedure, shortened: as §1

[8] = target: GlcNAc(b1-3)Gal(b1-4)GlcNAc(b1-2)Man(a1-3)[GlcNAc(b1-3)Gal(b1-4)GlcNAc(b1-2)Man(a1-6)]Man(b1-4)GlcNAc(b1-4)[Fuc(a1-6)]GlcNAc
Procedure, shortened: as §1

[9] = target: GlcNAc(b1-3)Gal(b1-4)GlcNAc(b1-3)Gal(b1-4)GlcNAc(b1-2)Man(a1-3)[GlcNAc(b1-3)Gal(b1-4)GlcNAc(b1-3)Gal(b1-4)GlcNAc(b1-2)Man(a1-6)]Man(b1-4)GlcNAc(b1-4)[Fuc(a1-6)]GlcNAc
Procedure, shortened: as §1

[10] = target: GlcNAc(b1-3)Gal(b1-4)GlcNAc(b1-3)Gal(b1-4)GlcNAc(b1-3)Gal(b1-4)GlcNAc(b1-2)[GlcNAc(b1-3)Gal(b1-4)GlcNAc(b1-3)Gal(b1-4)GlcNAc(b1-3)Gal(b1-4)GlcNAc(b1-6)]Man(a1-6)[GlcNAc(b1-3)Gal(b1-4)GlcNAc(b1-3)Gal(b1-4)GlcNAc(b1-3)Gal(b1-4)GlcNAc(b1-2)Man(a1-3)]Man(b1-4)GlcNAc(b1-4)[Fuc(a1-6)]GlcNAc
Procedure, shortened: as §1

[11] = target: GlcNAc(b1-3)Gal(b1-4)GlcNAc(b1-3)Gal(b1-4)GlcNAc(b1-3)Gal(b1-4)GlcNAc(b1-3)Gal(b1-4)GlcNAc(b1-2)Man(a1-3)[GlcNAc(b1-3)Gal(b1-4)GlcNAc(b1-3)Gal(b1-4)GlcNAc(b1-3)Gal(b1-4)GlcNAc(b1-3)Gal(b1-4)GlcNAc(b1-2)Man(a1-6)]Man(b1-4)GlcNAc(b1-4)[Fuc(a1-6)]GlcNAc
Procedure, shortened: as §1

[12] = target: GlcNAc(b1-3)Gal(b1-4)GlcNAc(b1-6)[Gal(b1-3)]GalNAc
Procedure, shortened: as §1

GlcNAc(b1-3)Man = target: GlcNAc(b1-3)Man
Procedure, shortened: as §1

GlcNAc(b1-6)GalNAc = target: GlcNAc(b1-6)GalNAc
Procedure, shortened: as §1

[13] = target: Man(a1-2)Man(a1-2)Man(a1-6)[Man(a1-3)]Man
Procedure, shortened: as §1

[14] = target: Man(a1-2)Man(a1-3)[Man(a1-2)Man(a1-6)]Man
Procedure, shortened: as §1

[15] = target: Man(a1-2)Man(a1-3)[Man(a1-6)]Man(a1-6)[Man(a1-2)Man(a1-3)]Man(b1-4)GlcNAc(b1-4)GlcNAc
Procedure, shortened: as §1

Man(a1-6)Man = target: Man(a1-6)Man
Procedure, shortened: as §1

MurNAc(b1-4)GlcNAc = target: MurNAc(b1-4)GlcNAc
Procedure, shortened: as §1

[16] = target: Neu5Ac(a2-3)Gal(b1-3)[Fuc(a1-4)]GlcNAc(b1-3)Gal(b1-4)[Fuc(a1-3)]GlcNAc
Procedure, shortened: as §1

[17] = target: Neu5Ac(a2-3)Gal(b1-4)GlcNAc(b1-3)Gal(b1-3)GlcNAc
Procedure, shortened: as §1

B1: SP16664B-bot-474-25-474 (Bacteroides ovatus) (protein)
chain: CEEDIEIGNKIDESSYLASTQLSGLLLDENTNKNSSVIELRNNEYSTNVVFRLSKLPQKGVDVQIAVEESYAAIYNTIHETDFEVFPAANVKIANNGTFVLAPDDKVTPSVKVTLTAFDGMEEDKTYIVPLTVTSSTEGVTFTETSKHMVLLVQDYRNKPNTNKGEDAVQTVLYFEVNDTNPLNALEFLTESGKYFFDHIVLFAANINWDPEKQRVYLANNENVQFLLDNNDKYLQPLRKAGMKIIISILGNHDEAGVAQLSDMGAREFARELAAYCRAYNLDGVAFDDEYSNSPDLSNPWLASPSAYAGSRLMYECKAVMPEKIVSLYNLGNMYSSSLQVIDGIEPGQYCDYAVADYGGAAGPGTGMTLKQCAGMSIELRRGSGNSSESTARSRKEAGYGYYMFFALDPSLYGSQVYRCQSVCKGLYDETLVYPSYYYKKNSTEREAIN
[1]
  glycan array binding signal (z-score): 1.54
[2]
  glycan array binding signal (z-score): 0.334
Gal(b1-6)Gal
  glycan array binding signal (z-score): -0.141
[3]
  glycan array binding signal (z-score): 0.545
Gal3S4S(b1-4)GlcNAc
  glycan array binding signal (z-score): 0.303
Gal4S6S(b1-4)GlcNAc
  glycan array binding signal (z-score): -0.008
Gal6S(b1-3)GlcNAc
  glycan array binding signal (z-score): 0.118
Gal6S(b1-3)GlcNAc6S
  glycan array binding signal (z-score): 0.522
Gal6S(b1-4)Glc
  glycan array binding signal (z-score): -0.453
Gal6S(b1-4)Glc6S
  glycan array binding signal (z-score): 0.797
Gal6S(b1-4)GlcNAc6S
  glycan array binding signal (z-score): -0.289
Glc(a1-4)Glc
  glycan array binding signal (z-score): -0.119
[4]
  glycan array binding signal (z-score): 0.293
[5]
  glycan array binding signal (z-score): -0.159
[6]
  glycan array binding signal (z-score): 4.58
[7]
  glycan array binding signal (z-score): 0.16
[8]
  glycan array binding signal (z-score): 0.352
[9]
  glycan array binding signal (z-score): 11.2
[10]
  glycan array binding signal (z-score): 0.018
[11]
  glycan array binding signal (z-score): 0.334
[12]
  glycan array binding signal (z-score): 1.57
GlcNAc(b1-3)Man
  glycan array binding signal (z-score): 0.501
GlcNAc(b1-6)GalNAc
  glycan array binding signal (z-score): -0.234
[13]
  glycan array binding signal (z-score): -0.417
[14]
  glycan array binding signal (z-score): -0.568
[15]
  glycan array binding signal (z-score): -0.368
Man(a1-6)Man
  glycan array binding signal (z-score): 0.198
MurNAc(b1-4)GlcNAc
  glycan array binding signal (z-score): -0.181
[16]
  glycan array binding signal (z-score): 0.654
[17]
  glycan array binding signal (z-score): -0.055
